Results filed as inconclusive are left out. The source made the active and inactive calls. The call rests on the fitted dose curve; in most records, active means well fitted inhibition curve with a large enough effect; inconclusive means small, poorly fitted or top-dose-only effect, or effect the other way; inactive means flat fitted curve, though single readings scatter.
Test: qHTS for Inhibitors of Plasmodium falciparum (CP250) proliferation (AID 504320)
Conditions: P. falciparum CP250 in erythrocytes, SYBR Green DNA, 72 h; series mostly up to 6.7 µM
Text: Plasmodium falciparum is a virulent malarial parasite that kills 1-2 million people worldwide each year. Malaria not only inflicts tremendous suffering and morbidity on the human population, but has dramatically influenced the course of civilization with profound sociological and economic implications (Shah, S. 2010). Transmitted by mosquitoes, the sporozoite form of the parasite enters the blood stream to infect hepatocytes, where they become merozoites that infect red blood cells (erythrocytes). Within erythrocytes, merozoites begin a […] cycle of growth and division, after which the parasite is released to infect new red blood cells. Gametocytes, which form within erythrocytes as well, circulate in the bloodstream and are ingested by the mosquito, thereby completing the life cycle (see CDC website). To profile malarial lines for differential chemical responses and to identify inhibitors of malarial growth, an assay that measures P. falciparum growth and replication within erythrocytes was employed. This assay uses a DNA binding fluorescent dye (SYBR Green) to detect parasite DNA following cell lysis. Because mature erythrocytes lack DNA, only Plasmodium-derived DNA is detected. The P. falciparum line cp250, derived from a malarial isolate from Cambodia, (Mu, J., et al. 2010) was added to the panel of lines, Dd2, HB3, 7G8 and GB4 in this study. Laboratory of Assay Development and Screening Technology [ADST] and NIH Chemical Genomics Center [NCGC] Boston University, Chemistry Department, Center for Chemical Methodology and Library Development [CMLD-BU] NIH National Institute of Allergy and Infectious Diseases [NIAID]
ADST Assay Protocol Summary: The 1536-well SYBR Green viability assay was based on the method of Bennett et al (2004) and described previously in 1536-well format (Yuan J., et al. 2009). For screening 3 ul culture medium was dispensed into 1536 well black clear bottom plates (Aurora Biotechnologies) using a Multidrop Combi (Thermo Fisher Scientific Inc.), 23 nL compounds in DMSO were added by a pin transfer (Cleveland, P.H. and Koutz, P.J, 2005) using a pin tool-based delivery system (Kalypsys), and 5 ul of erythrocytes infected with P. falciparum one of five lines (cp250, Dd2, HB3, 7G8 or GB4, 0.3% parasitemia, 2.5% hematocrit final concentration) were added. The plates were incubated at 37C in a humidified incubator in 5% CO2 for 72 h, and 2 ul lysis buffer (20 mM Tris HCl, 10 mM EDTA, 0.16% saponin, 1.6% triton X, 10X SYBR Green I (supplied as 10,000X final concentration by Invitrogen) was added to each well. The plates were mixed for 25 sec with gentle shaking and incubated overnight at room temperature in the dark. The following morning, fluorescence intensity at 485(14) nm excitation and 535(25) nm emission wavelengths was measured on an EnVision (Perkin Elmer) plate reader. Plate reads were normalized relative to the control inhibitor (0.29 uM artemisinin) and vehicle (DMSO) wells present on each plate and then corrected by an algorithm using vehicle-only control plates at the beginning and end of the compound plate stack. References Shah, S. (2010). The Fever: how malaria has ruled humankind for 500,000 years. New York, Sarah Crichton Books. CDC web site, http://www.cdc.gov/malaria/about/biology/index.html Mu, J., Myers, R.A., Jiang, H., Liu, S., Ricklefs, S., Waisberg, M., Chotivanich, K., Wilairatana, P., Krudsood, S., White, N.J., et Plasmodium falciparum genome-wide scans for positive selection, recombination hot spots and resistance to antimalarial drugs Nature Genetics 2010, 42, pp 268-271 Bennett TN, Paguio, M., Gligorijevic, B., Seudieu, C., Kosar, A. D., Davidson, E., and Roepe, P. D. Novel, rapid, and inexpensive cell-based quantification of antimalarial drug efficacy Antimicrobial Agents Chemother. 2004, 48(5): pp 1807-10 Yuan J, Johnson RL, Huang RL, Wichterman J, Jiang HY, Hayton K, Fidock DA, Wellems TE, Inglese J, Austin CP, Su XZ. […]

Potency, inactive:
COC1=C[C@@H](C(=O)N[C@H]2CCCC[C@H]2NC(C)=O)[C@@H](C)[C@H](c2ccccc2)CC1=O, COC(=O)C[C@H]1c2ccccc2[C@@H]2C(=C[C@@H](C)[C@H]3C(=O)N(O)C(=O)[C@H]32)N1C(=O)OC, COC(=O)NC(c1ccccc1)c1c[nH]c2ccccc12 (stereo not given), CCN1C(=O)NC(c2ccco2)C(C(C)=O)=C1C (stereo not given), C#CCCCON=C1C[C@@H](O)[C@H](O)[C@H]2[C@@H]3C(=O)N(Cc4ccc5c(c4)OCO5)C(=O)[C@@H]3CC[C@@H]12, C=CC1=C2C=C(C3CC3)N(CC3CC3)C=C2C(=O)C(C)(OC(=O)c2ccco2)C1=O (stereo not given), CC(C)Nc1oc(-c2ccccc2)nc1-c1ccc(C(F)(F)F)cc1, CCO[C@@H]1C[C@@]1(C=C[C@@H](C)[C@H](OC)c1ccccc1Br)C(=O)OC, COc1cccc([C@@H]2Oc3ccc(Br)cc3C(=O)[C@@H]2OC(=O)N[C@H](C)C2CCCCC2)c1, CC1=C[C@@H](C)OC2(C1)C(=O)N(Cc1ccc(Br)cc1)c1cccc(Br)c12 (stereo not given in full), CC(=O)[C@@H]1[C@@H](C)N(Cc2ccccc2)C(=O)N[C@H]1c1ccccc1, C=CCCN1C(=O)NC(c2ccccc2)C(C(C)=O)=C1C (stereo not given), C[C@@H]1CC[C@H]2C(=O)N(Cc3ccccc3)C[C@H](O)CN2[C@@H]1c1ccc(Br)cc1, C#CCCCON=C1C[C@@H](O)[C@H](O)[C@H]2[C@@H]3C(=O)N(C[C@@H]4CCCO4)C(=O)[C@@H]3CC[C@@H]12, CCN1C(=O)N[C@@H](CCc2ccccc2)[C@H](C(C)=O)[C@H]1C, COC(=O)C1=C(C)N(Cc2ccco2)C(=O)NC1c1ccco1 (stereo not given), CC12C=C(C=Cc3ccc(F)cc3)C(C)(C1)C(c1ccc(F)cc1)CC2=O (stereo not given), COc1cccc([C@@H]2Oc3ccc(Br)cc3C(=O)[C@@H]2OC(=O)N[C@H]2CCCc3ccccc32)c1, C#CCCCON=C1C[C@@H](O)[C@H](O)[C@H]2[C@@H]3C(=O)N(c4ccc(F)cc4F)C(=O)[C@@H]3CC[C@@H]12, CCCCCC1=CC2=C(C(=O)OC)C(c3ccccc3)NC(=O)N2CC1 (stereo not given), COc1ccc(OC[C@H]2CN3[C@H](c4ccc(Br)cc4)[C@H](C)CC[C@H]3C(=O)O2)cc1, CCOC(=O)CN1C(=O)[C@@]2(CC(C)=C[C@@H](COCc3ccccc3)O2)c2ccccc21, COC(=O)C1=C(C(=O)OC)[C@@H]2N(Cc3ccccc3)c3ccccc3[C@@]23C[C@@H](C(=O)OC)N(C(=O)Nc2ccccc2F)C3=N1, COc1ccc(OC[C@@H]2CC3[C@@H](CC[C@@H](C)[C@H]3c3ccc(Br)cc3)C(=O)O2)cc1 (stereo not given in full), COc1ccc(C(=O)[C@]2(C)C=C(c3ccc(OC)cc3)[C@H](C)C2)cc1, CCOC(=O)CNC(=O)O[C@H]1C(=O)c2ccc(OC)cc2O[C@@H]1c1ccc2c(c1)OCO2, C=CCOC(=O)N[C@H](c1ccc(-c2ccccc2)cc1)[C@H](C)C=CCC(=O)OC, CC1=CC[C@@H](C)O[C@@]2(C1)C(=O)Nc1cccc(Br)c12, C#CCCCON=C1C[C@@H](O)[C@H](O)[C@H]2[C@@H]3C(=O)N(C[C@@H]4CCCO4)C(=O)[C@@H]3CC[C@H]12, O=C(NN=C1C[C@@H](O)[C@H](O)[C@H]2[C@@H]3C(=O)N(c4cccc(Oc5ccccc5)c4)C(=O)[C@@H]3CC[C@H]12)OCc1ccccc1, COc1ccc(COC(=O)NN=C2C[C@@H](O)[C@@H](O)[C@@H]3[C@H]4C(=O)N(C5CCCCC5)C(=O)[C@@H]4CC[C@H]23)cc1, C=C(C)C(=O)C=Cc1ccc(Br)cc1, CCOC(=O)NN=C1C[C@@H](O)[C@@H](O)[C@@H]2[C@H]3C(=O)N(Cc4ccccc4)C(=O)[C@@H]3CC[C@@H]12, CCCCc1cc2c(cn1)=C(OC(=O)C1CCCC1)C(C)(OC(=O)CC)C(=O)C=2 (stereo not given), CCN1C(=O)NC(c2cccc(C(F)(F)F)c2)C(C(=O)OC)=C1C (stereo not given), COC(=O)C1=C(C(=O)OC)[C@@H]2N(C)c3ccc(OC)cc3[C@@]23C[C@@H](C(=O)OC)N(C(=O)c2cccs2)C3=N1, COc1cccc([C@@H]2Oc3ccc(OC)cc3C(=O)[C@@H]2OC(=O)N[C@H]2CCCc3ccccc32)c1, COC(=O)NC(c1ccc2c(c1)OCO2)C(C(=O)OC)C(=O)OC (stereo not given), COc1ccc2c(c1)[C@@H](NC(=O)C(F)(F)F)[C@@H]1CCCC[C@]21c1ccccc1, COc1ccc(-c2nc3c(c4c2C[C@H](c2ccccc2)OC4)CN(C(=O)N[C@@H](C)c2ccccc2)CC3)c(C)c1

Reference: PubChem BioAssay (NCATS)
